Inconclusive results are not listed. Calls of active or inactive are those of the source. Unless noted, the call rests on the fitted dose curve; in most records, active means well fitted curve in the direction sought with a large enough effect; inconclusive means small, poorly fitted or top-dose-only effect, or another doubt; inactive means no such curve, though single readings can be large; an effect the other way counts as inactive or inconclusive.
Experiments:
[1] = qHTS for Inhibitors of the Functional Ribonucleoprotein Complex (vRNP) of Lassa (LASV) Arenavirus: Viability assay - alamar blue signal for LASV Primary Screen (AID 1347083; calls by dose curve; tested in HEK293 reporter line; further: series mostly up to about 57 µM; nearly all actives have a fitted effect of over 80% in size)
[2] = qHTS for Inhibitors of the Functional Ribonucleoprotein Complex (vRNP) of Lymphocytic Choriomeningitis Arenaviruses (LCMV): Viability assay - alamar blue signal for LCMV Primary Screen (AID 1347085; calls by dose curve; tested in HEK293 reporter line; further: series mostly up to about 57 µM; nearly all actives have a fitted effect of over 80% in size)
[3] = biological target: Nucleoprotein (Lymphocytic choriomeningitis virus (strain Armstrong)) (UniProt P09992); test: qHTS for Inhibitors of the Functional Ribonucleoprotein Complex (vRNP) of Lymphocytic Choriomeningitis Arenaviruses (LCMV): LCMV Primary Screen - GLuc reporter signal (AID 1347086; calls by dose curve; further: series mostly up to about 57 µM; nearly all actives have a fitted effect of over 70% in size)
Sequence of Nucleoprotein (Lymphocytic choriomeningitis virus (strain Armstrong)) (P09992 whole entry, looked up): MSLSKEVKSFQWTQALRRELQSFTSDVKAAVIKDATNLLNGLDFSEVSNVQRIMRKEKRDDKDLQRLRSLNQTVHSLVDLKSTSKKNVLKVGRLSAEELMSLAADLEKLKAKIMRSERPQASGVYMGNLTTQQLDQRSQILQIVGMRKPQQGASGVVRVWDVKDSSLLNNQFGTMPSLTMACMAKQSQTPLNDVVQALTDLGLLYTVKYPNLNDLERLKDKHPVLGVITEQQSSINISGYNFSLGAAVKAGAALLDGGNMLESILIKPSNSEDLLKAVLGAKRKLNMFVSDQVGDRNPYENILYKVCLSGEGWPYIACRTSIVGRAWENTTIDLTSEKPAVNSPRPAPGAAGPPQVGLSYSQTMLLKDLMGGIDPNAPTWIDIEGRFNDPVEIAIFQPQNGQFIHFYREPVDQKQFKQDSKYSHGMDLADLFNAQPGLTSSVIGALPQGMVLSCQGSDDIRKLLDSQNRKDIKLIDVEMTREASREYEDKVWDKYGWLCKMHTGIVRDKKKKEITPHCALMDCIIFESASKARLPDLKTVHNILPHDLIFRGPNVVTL

[4] = qHTS of pediatric cancer cell lines to identify multiple opportunities for drug repurposing: Primary screen for TC32 cells (AID 1347089); further: nearly all actives have a fitted effect of over 60% in size
Summary of the method: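 Luminescent ATP read-out (CellTiter-Glo) of metabolically active TC32 cells after 48 h exposure. Concentration-response curves came from 11-point (MIPE, 0.78 nM–46 µM) or 8-point (NPC, 0.59 nM–46 µM) primary titrations; follow-up used 11 points.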

[5] = qHTS of pediatric cancer cell lines to identify multiple opportunities for drug repurposing: Primary screen for DAOY cells (AID 1347090); further: series mostly up to about 46 µM; nearly all actives have a fitted effect of over 55% in size
Summary of the method: (§1)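 Eight- or eleven-point concentration series, 48 h treatment at 37 degrees C in growth media; readout CellTiter-Glo luminescence. Potency and efficacy were taken from the concentration-response curves.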

[6] = qHTS of pediatric cancer cell lines to identify multiple opportunities for drug repurposing: Primary screen for SJ-GBM2 cells (AID 1347091)
Summary of the method: as §1

[7] = qHTS of pediatric cancer cell lines to identify multiple opportunities for drug repurposing: Primary screen for A673 cells (AID 1347092); further: nearly all actives have a fitted effect of over 45% in size
Summary of the method: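 Cell viability of A673 measured by CellTiter-Glo ATP luminescence after 48 hours compound exposure. Dilution series spanned 0.78 nM to 46 µM (MIPE, 11-point) or 0.59 nM to 46 µM (NPC, 8-point); bortezomib 2.3 uM positive control.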

[8] = qHTS of pediatric cancer cell lines to identify multiple opportunities for drug repurposing: Primary screen for SK-N-MC cells (AID 1347093); further: series mostly up to about 46 µM
Summary of the method: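 Metabolically active cells were quantified by ATP-dependent luminescence (CellTiter-Glo, 15 min at room temperature) following 48 h treatment. Cells had been plated at 500-1,000 per well and settled for 5 h beforehand.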

[9] = qHTS of pediatric cancer cell lines to identify multiple opportunities for drug repurposing: Primary screen for BT-37 cells (AID 1347094); further: series mostly up to about 57 µM
Summary of the method: (§2)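 Primary screen of approved and investigational compounds on cells in growth media at 37 degrees C, 5% CO2. MIPE set at 11-point and NPC set at 8-point dilutions; viability scored by ATP-based luminescence at 48 hours.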

[10] = qHTS of pediatric cancer cell lines to identify multiple opportunities for drug repurposing: Primary screen for NB-EBc1 cells (AID 1347095)
Summary of the method: as §2

[11] = qHTS of pediatric cancer cell lines to identify multiple opportunities for drug repurposing: Primary screen for U-2 OS cells (AID 1347096); further: nearly all actives have a fitted effect of over 50% in size
Summary of the method: (§3)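 Cells (500-1,000/well) in growth media were settled 5 h at 37 degrees C, then given compounds for 48 h. Viability was read as CellTiter-Glo luminescence. Primary runs used MIPE at 11 points (0.78 nM-46 µM) and NPC at 8 points (0.59 nM-46 µM); follow-ups used 11 points.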

[12] = qHTS of pediatric cancer cell lines to identify multiple opportunities for drug repurposing: Primary screen for Saos-2 cells (AID 1347097); further: nearly all actives have a fitted effect of over 40% in size
Summary of the method: as §2

[13] = qHTS of pediatric cancer cell lines to identify multiple opportunities for drug repurposing: Primary screen for SK-N-SH cells (AID 1347098);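 further: DMSO served as neutral control and bortezomib at 2.3 µM as positive control; nearly all actives have a fitted effect of over 65% in size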
Summary of the method: (§4)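 Cells (500-1,000/well) rested 5 h, then received compounds for 48 h; metabolically active cells were measured by CellTiter-Glo luminescence. Final concentrations spanned up to 46 µM (MIPE, 11-point) or 0.59 nM-46 µM (NPC, 8-point) in primary screens, 11-point in follow-ups.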

[14] = qHTS of pediatric cancer cell lines to identify multiple opportunities for drug repurposing: Primary screen for LAN-5 cells (AID 1347100)
Summary of the method: as §3

[15] = qHTS of pediatric cancer cell lines to identify multiple opportunities for drug repurposing: Primary screen for BT-12 cells (AID 1347101); further: nearly all actives have a fitted effect of over 25% in size
Summary of the method: as §4

[16] = qHTS of pediatric cancer cell lines to identify multiple opportunities for drug repurposing: Primary screen for Rh18 cells (AID 1347102); further: nearly all actives have a fitted effect of over 65% in size
Summary of the method: as §3

[17] = qHTS of pediatric cancer cell lines to identify multiple opportunities for drug repurposing: Primary screen for OHS-50 cells (AID 1347103); further: nearly all actives have a fitted effect of over 40% in size
Summary of the method: as §4

[18] = qHTS of pediatric cancer cell lines to identify multiple opportunities for drug repurposing: Primary screen for RD cells (AID 1347104); further: nearly all actives have a fitted effect of over 55% in size
Summary of the method: as §2

[19] = qHTS of pediatric cancer cell lines to identify multiple opportunities for drug repurposing: Primary screen for MG 63 (6-TG R) cells (AID 1347105); further: nearly all actives have a fitted effect of over 50% in size
Summary of the method: as §2

[20] = qHTS of pediatric cancer cell lines to identify multiple opportunities for drug repurposing: Primary screen for NB1643 cells (AID 1347099); further: nearly all actives have a fitted effect of over 50% in size
Summary of the method: as §2

Measured: Potency

C[C@H](N)C(=O)c1ccccc1
inactive: [1] | [2] | [3] | [4] | [5] | [6] | [7] | [8] | [9] | [10] | [11] | [12] | [13] | [14] | [15] | [16] | [17] | [18]

Clc1cccc(C(c2ccc3nc[nH]c3c2)n2ccnc2)c1 (centres undefined)
inactive: [1] | [2] | [3]

CC(=O)c1ccc(O)c(C(N)=O)c1
inactive: [1] | [2] | [3]

O=C(Nc1ccc(Cl)c(Cl)c1)C1CC1
inactive: [1] | [2] | [3]

CC(C)N(CCC(C(N)=O)(c1ccccc1)c1ccccn1)C(C)C (centres undefined)
inactive: [1] | [2] | [3] | [4] | [5] | [6] | [7] | [8] | [9] | [10] | [11] | [12] | [13] | [14] | [15] | [16] | [17] | [18] | [19]

Nc1ccc([As](=O)(O)O)cc1
inactive: [1] | [2] | [3] | [4] | [5] | [6] | [7] | [8] | [9] | [10] | [11] | [12] | [13] | [20] | [14] | [15] | [16] | [17] | [18]

CC(C)Cc1ccc(CC(=O)O)cc1
inactive: [1] | [2] | [3]

NNc1ccccc1
inactive: [1] | [2] | [3] | [4] | [5] | [6] | [7] | [8] | [9] | [10] | [11] | [12] | [13] | [20] | [15] | [16] | [17] | [18] | [19]

CNCC(=O)c1ccc(O)c(O)c1
inactive: [1] | [2] | [3] | [4] | [5] | [6] | [7] | [8] | [9] | [10] | [11] | [12] | [13] | [20] | [14] | [15] | [16] | [17] | [18] | [19]

C=CCC1([C@H](C)CCC)C(=O)NC(=O)NC1=O
inactive: [1] | [2] | [3] | [4] | [5] | [6] | [7] | [8] | [9] | [10] | [11] | [12] | [13] | [20] | [14] | [15] | [16] | [17] | [18]

O=P1(N(CCCl)CCCl)NCCCO1 (centres undefined)
inactive: [1] | [2] | [3] | [4] | [5] | [6] | [7] | [8] | [9] | [10] | [11] | [12] | [13] | [20] | [14] | [15] | [16] | [17] | [18]

COc1ccc2c3c1O[C@H]1[C@H](O)CC[C@H]4[C@@H](C2)N(C)CC[C@@]341
inactive: [1] | [2] | [3] | [4] | [5] | [6] | [7] | [8] | [9] | [10] | [11] | [12] | [13] | [14] | [15] | [16] | [17] | [18] | [19]

CC(C)(N)Cc1ccccc1Cl
inactive: [1] | [2] | [3] | [4] | [5] | [6] | [7] | [8] | [9] | [10] | [11] | [12] | [13] | [20] | [14] | [15] | [16] | [17] | [18] | [19]

CCOC(=O)CC(SP(=S)(OC)OC)C(=O)OCC (centres undefined)
inactive: [1] | [2] | [3] | [4] | [5] | [6] | [7] | [8] | [9] | [10] | [11] | [12] | [13] | [20] | [14] | [15] | [16] | [17] | [18] | [19]

Clc1ccccc1N1CCNCC1
inactive: [1] | [2] | [3] | [4] | [5] | [6] | [7] | [8] | [9] | [10] | [11] | [12] | [13] | [14] | [15] | [16] | [17] | [18]

Cc1ncsc1CCCl
inactive: [1] | [2] | [3] | [4] | [5] | [6] | [7] | [8] | [9] | [10] | [11] | [12] | [13] | [14] | [15] | [16] | [17] | [18]

CC1(C)C(C=C(Cl)Cl)C1C(=O)OC(C#N)c1cccc(Oc2ccccc2)c1 (centres undefined)
inactive: [1] | [2] | [3] | [4] | [5] | [6] | [7] | [8] | [9] | [10] | [11] | [12] | [20] | [14] | [15] | [16] | [17] | [18] | [19]

CC(C)NC(C)C
inactive: [1] | [2] | [3] | [4] | [5] | [6] | [7] | [8] | [9] | [10] | [11] | [12] | [13] | [20] | [14] | [15] | [16] | [17] | [18] | [19]

Reference: PubChem BioAssay (NCATS)
